Laboratory results from the supplement of paper PMC11417369.
± gives the standard deviation of the averaged measurements. The full ranking holds about 25,000 sequences; the median of “ln(normalized median fluorescence intensity)” is about 7.9, and the highest 2% start at about 11. This excerpt belongs to a sample that is enriched for the highest values.

System: PfAP2-I AP2 domain 3 (GST-tagged)
Experiment: gcPBM binding intensity (ln(normalized median fluorescence intensity)); higher = stronger DNA binding
How it was run: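 After 1 h on an Agilent 4 × 180k array of primer-extended double-stranded 36-bp intergenic genomic probes and negative controls, bound GST-tagged P. falciparum DNA-binding domains were detected with Alexa488 anti-GST antibody and scanned at 488 nm. The domains had been expressed in E. coli, and binding took place in 1× PBS with 1% milk, 0.2 mg/ml BSA, 0.5% salmon testes DNA and 0.03% Triton X-100. Binding intensity is the highest Masliner-normalised natural-log median intensity across replicate spots of either probe orientation.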

Sequence | gcPBM binding intensity (ln)
AAGCATATTATAAACACACACTGTATAAAGATATAT [CACACA_site6277] | 7.66 ± 0.67
TATTTATTTTTTTTTGTGCACTTAATATAATCTTAC | 11.07 ± 0.042
TAATAATCAAGTTAACGTACAAAATCATCTATAGAA [XGTACX_site5921] | 8.03 ± 0.13
TTTCTGTGTTTTGGTTGTACACACGCTACATTATAT [XGTACX_site5669] | 8.53 ± 0.67
ATTTATGGAAAAAGAACACACAATCAAACAAAAATA [CACACA_site3707] | 8.01 ± 0.57
AAATATATAAAAGTATGTACATATGAAAAATATATA [XGTACX_site6165] | 8 ± 0.52
ACACATAATATAAAGGTGCTATATTGTATTCATTTT [GTGCAC_site9457] | 10.1 ± 0.2
TTTGAAATAAATAATGCACACTCTACATATATACGT [CACACA_site2244] | 11.1 ± 0.61
TGTTTTATTTAGAAGGTGCACATTAATATTAAATAA | 11.3 ± 0.45
CCGATATAATGGAAAACACACAAAAGATATATATAT [CACACA_site2683] | 9.01 ± 0.15
TTATTTTCTTTCTATGCACACGCACGTATTTGCCCA [CACACA_site9104] | 9.39 ± 0.16
ATGGATTATACGTGCACACATATATACCAATAAATA [CACACA_site4524] | 11.2 ± 0.22
ATGTATGCAAAAATGGTGCATATTAAATGTATAACA [GTGCAC_site9722] | 10.8 ± 0.49
ATTTTTTTATTTTGTGCACACACATAAAAATATATA [CACACA_site762] | 11.1 ± 0.27
TTGTTCATTATGCACAGTACATAAAAAGTAAAAAAA [XGTACX_site2403] | 10 ± 0.65
TTTCTTTATTAAAATATTTTACATATATAATATACG [TGCATGCA_negctrl_site564] | 7.92 ± 0.55
ATTATGTATACATAAACACACATATATATAAAAAAA [CACACA_site262] | 7.92 ± 0.64
TTAATTAAATATAGGGGTACATATTATATATGTTTT [XGTACX_site3677] | 7.76 ± 0.42
TTCAAAATAAAAAATTCACACACATATATATATATA [CACACA_site8653] | 9.28 ± 0.39
TGTTGGCAGGTGAATGCATGCATATAAGTCTATCTG [TGCATGCA_site781] | 8.02 ± 1.1
AAATAATTTATATGTAGTACATGTTGTAGATAATTT [XGTACX_site1031] | 8.16 ± 0.28
AGGATACACGGACACACACACATATAGATTTATATA [CACACA_site6552] | 8.14 ± 0.2
TCTATGAATTAATATGCATGTAACGTATTTATACTT [TGCATGCA_site669] | 7.67 ± 0.83
TATGAAGTGCACAATACACACTAATTCTATATAAAT [CACACA_site7269] | 11 ± 0.71
ATCATATTTTTATGTGTGCACTTTTTTTTTTTTTTT [GTGCAC_site9555] | 10.25 ± 0.014

Sequence | gcPBM binding intensity (ln)
AAAATCAAGTAGTATAAAGTAAGTATCATAAAAATA [CACACA_negctrl_site1554] | 7.63 ± 0.59
CATTTTTTTTTATAAATACACACGTACGGGTGCATA [CACACA_site1569] | 8.54 ± 0.54
TTAAAAAATAACAAGGTGCAAATAGGTTTATAAAAT | 10.84 ± 0.064
ATTAATATATAACGTGCACACACACCGTTACGTATG [CACACA_site8543] | 10.3 ± 0.35
TATGGATAAATAAATACACACATAAATTTAAATATA [CACACA_site1282] | 7.57 ± 0.61
TAAATTTTAATATGCACACAAAATGTTATATTAAAA [CACACA_site4366] | 9.13 ± 0.35
TTCTCATTCAAATTAGTGCATTTTTGTTATTACATT | 9.81 ± 0.2
TTTATATTATTATATCTTATTAATTATTTATCATTT [TGCATGCA_negctrl_site73] | 7.28 ± 0.58
TTGGGTGCATATATTTGTACACATTATTTCTATTTT [XGTACX_site3688] | 11.2 ± 0.85
TTTAATTTGATAGACACATGCACACGTGCAATACTT [TGCATGCA_site777] | 10.95 ± 0.021
GAAATAATTTCATATACACACATATACATACATACA [CACACA_site1358] | 8.44 ± 0.72
AAAAAAAAAAAAAAAGTGCATTAATAAATTTTAATA | 11.5 ± 0.61
AGTTTGTTTTTTTTTTTTTTTTCCTGTCACAAACAA [CACACA_negctrl_site1093] | 8.22 ± 0.62
TATCAAAATAAATGCACACAAATTGCACATATCTAT [CACACA_site1097] | 10.3 ± 0.11
TTCAAAAGATATATCGTGCACATATATATGATGAAA | 11.155 ± 0.007
AAAAAATTAAAAATCACACATAAATATATATAAAAA [CACACA_site4192] | 7.53 ± 0.67
AACAACAACTAATATGCACACATTTAAAAACAAAAT [CACACA_site2440] | 9.42 ± 0.26
TTTATTTAAAATAAGTGTACTAGAAAAATTAAGCAG [XGTACX_site4982] | 8.55 ± 0.16
AAAATAATAATAGGCACACATATATATATATATATA [CACACA_site2058] | 9.36 ± 0.32
TCTTATTTAAAAATAGCACACATTATATATATATAT [CACACA_site8916] | 9.44 ± 0.26
ATTCAAAAGGTTTAATGTACGTGATGTTTCACAAAT [XGTACX_site784] | 7.74 ± 0.5
ATGAATAAATGAACATGTACATATATATATATATTA [XGTACX_site5005] | 7.76 ± 0.47
TGTAAATAATATAATAGTACGCATATTTTTATTGAA [XGTACX_site284] | 7.87 ± 0.17
TATAAACTTAATTTGAGTACTTAATAATAATTTTGT [XGTACX_site3730] | 7.38 ± 0.47
AGAATTATTGTTAATGCATGTGGAAGTTAAAATATT [TGCATGCA_site188] | 8.48 ± 0.69

Sequence | gcPBM binding intensity (ln)
TTTTTTTCTCACAATCGTACATAAATACATATATAT [XGTACX_site3150] | 8.12 ± 0.54
TATATATTAATCAAAGTGCAATAATAAAATAAAAGT [GTGCAC_site9490] | 10.8 ± 0.34
TACTTTTCTTAAAGATGTACGTTTTAAAAATAAAAT [XGTACX_site14] | 7.81 ± 0.2
ATATATTTGATAAGAGTGCACAAATACATACATACA [GTGCAC_site9704] | 10.94 ± 0.071
ACCAATAATATACATACACACATAAAGGTTTATATA [CACACA_site315] | 7.95 ± 0.44
TAAAATAATATTTATGTGCACATATAATTATTAATT | 10.395 ± 0.007
ATTATTATTAATCTTGTGCACATATATTTTAATTAG | 10.6 ± 0.23
CATAATTTAAAAAAGGTGCAAAATGGATAATATATA [GTGCAC_site9657] | 11.1 ± 0.57
TATTATTCAAAATTTGTGCACAAAATTAAAGGAACA | 10.8 ± 0.27
AAATACCTGATATATACACACTATGTTTTTCTTTTT [CACACA_site6680] | 7.77 ± 0.81
ATGTATATTTTTATGTGTACGTAATAAAACATAATA [XGTACX_site7777] | 8.33 ± 0.27
TATAATTTATTAAGGGGTACATATATTTCATGATAA [XGTACX_site5141] | 7.88 ± 0.37
TATAATTATTTTTTTCTAAATATTATAAGGTATTCA [GTGCAC_negctrl_site205] | 7.18 ± 0.33
TTCTTATTTGTACTAGTGCAATAGAAAATAAATAAA [GTGCAC_site9731] | 10.9 ± 0.49
ATATATATATATATATGTACTTATAAGGTATATTTA [XGTACX_site3327] | 9.35 ± 0.52
ATAACAAAAATCCTTGTGCACTATTTTAATAGAGTC | 11.4 ± 0.12
ATATAAAATACATGGGTGCAATATATTAAACAAATA [GTGCAC_site9421] | 11.2 ± 0.48
GCTCATATGACAACAACACACAAAAAAATAAAATGA [CACACA_site714] | 7.8 ± 0.69
TTTCTTTTTAAATAGGTGCATATTTTTATAAATATA | 9.95 ± 0.42
AGACCTTTAATTTGTGTGCACATAATTAGTGTACAT [GTGCAC_site9434] | 9.96 ± 0.16
TATATACATATATGCACACAAAAAAATATATATTTT [CACACA_site1729] | 8.99 ± 0.11
ATATATTTAAACTACACACGCATATCTTAGAAATAA [CACACA_site1272] | 7.77 ± 0.54
AAAGAAGGGAAACACACACACACACCCACAAAAAAA [CACACA_site3766] | 8.17 ± 0.21
TTACAAGTAAAAGGTACACACATTATATATACAAAT [CACACA_site8290] | 7.97 ± 0.55
GTGCAAAATATTTTTACACACAAATTTTTACAACAG [CACACA_site3357] | 9.99 ± 0.63

Sequence | gcPBM binding intensity (ln)
ATGGCATAAATATATGCACACACAAAAAAAAAAAAA [CACACA_site7902] | 8.98 ± 0.11
ATACGTATATAATATACATGCATATATAGCACATAC [TGCATGCA_site376] | 9.11 ± 0.66
GTTTATTGATTTATTTGTACTTATATATATATTTCA [XGTACX_site5098] | 8.07 ± 0.63
TTCTATATATTATATGCATGTAAAACATATTAAAAT [TGCATGCA_site662] | 7.93 ± 0.61
ATATATATATTAAAGGTGCACAAATAAATATATACA [GTGCAC_site9532] | 11.54 ± 0.035
GTGGTATAAATTTTATGTACTTAATAACTCATTAAT [XGTACX_site5555] | 7.79 ± 0.28
ATATTTTATTTAATTACACACAATATTGCAATTTGT [CACACA_site669] | 8.35 ± 0.53
AATGAGAAGGACTGCACACTAAAATGGAAGGAGAAA [CACACA_site1575] | 8.28 ± 0.79
TTTTTTTTTTTTGGTGCATGCACATTTTGTTTTTTT [TGCATGCA_site570] | 9.85 ± 0.014
TATAAATATACAAAGGTGCATAAAAAGTTATGTTTT [GTGCAC_site9832] | 11.2 ± 0.26
AATATAAAATAATGCACACATAAACAAAAAATCAAA [CACACA_site1371] | 10.9 ± 0.88
AATTTTTTTTTTAGACGTACAAGAAAAAACAAAAAA [XGTACX_site4990] | 8.15 ± 0.55
ATTTCGTAATTTATATCACACACATATATATATAAT [CACACA_site9021] | 8.06 ± 0.53
ATATTTTAATTATAAAGTACATAAAAATATATAAAC [XGTACX_site6705] | 7.92 ± 0.35
TTTTTTCTTAAAATTTGTACATAGTGCAATTTTTTT [XGTACX_site5509] | 9.5 ± 0.69
TATATATATATATATGTGCACATATATATGATATTA | 9.79 ± 0.28
AATATCATTATATAAGTGCATTTTTTAAAAGATAAA [GTGCAC_site9479] | 9.04 ± 0.22
AGGTGCAAAAATAAAACATGCAAAAATAAAAATGAA [TGCATGCA_site502] | 10.9 ± 0.65
ATGTTTGAGCCTAAGGTGCATATAAAAATATATGTG [GTGCAC_site9690] | 11 ± 0.66
ATTAATAATCGAAAGGTGCACTTTGATTTGATAACA | 11.2 ± 0.3
TTATAAATAAAAAGAGTGCAATTATAAATATATATA | 10.1 ± 0.23
TTTTCTTACACGAATTTTAAATTCAATATTAAACAT [CACACA_negctrl_site286] | 8.03 ± 0.44
TCAAAATATCCAAAAGAATAAAGAAAAAAAAAAAGA [CACACA_negctrl_site1377] | 7.5 ± 0.41
AAATTAAAATATAATACACACATAAAAAAAAAATCA [CACACA_site5918] | 7.68 ± 0.61
